Screening data (PubChem)
Compounds with a hit are over-represented: about 12% of the library has one in this group of screens.
SARS PLP yeast: SARS-CoV PLP inhibition in yeast; actives 0.19% (n = 330,000); AID 485353; Potency, µM (titrated, usually from 32.9 µM), without a hit: at the highest dose activity, positive = growth rescue, actives largely listed as activators; S. cerevisiae expressing SARS-CoV PLpro, growth rescue; calls by dose curve; note: 0% is about no effect; nearly all actives have a fitted effect of over 55% in size
Pf growth 48h: inhibits P. falciparum growth in the first generation, 48 h; Potency, µM (titrated, usually from 28.7 µM), for the others: at the highest dose activity change, negative = inhibition, most hits filed as inhibitors; actives 5.9% (n = 310,000); P. falciparum luciferase growth in erythrocytes, 48 h; note: % is set by controls: 0 for no effect and ±100 for the full control effect
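Here the parasites carry a stable luciferase gene and grow inside erythrocytes in Albumax-based RPMI medium with compound for one erythrocytic cycle. Activity is scored as loss of luminescent signal.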
Pf growth 96h: P. falciparum growth inhibition at 96 hour, primary screen for plastid delayed-death inhibitors | P. falciparum luciferase reporter growth, 96 h | Potency, µM (doses to about 28.7 µM), without a hit: at the top dose activity change, negative = inhibition, actives largely listed as inhibitors | actives 6.9% (n = 320,000); note: % is set by controls: 0 for no effect and ±100 for the full control effect
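Infected RBCs, 2% Hct / 0.05% parasitemia final; luciferase-reporter P. falciparum; cpd 96 h, 37 C, 5% CO2; luciferase detection reagent; luminescence.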
Sm TGR block: S. mansoni TGR enzyme inhibition. purified TGR, DTNB reduction, TNB absorbance 405 nm. actives 3% (n = 360,000). Potency, µM (titrated, usually from 114 µM), without a hit: at the top dose activity change, negative = inhibition, usual class: inhibitors. Q962Y6; note: % is set by controls: 0 for no effect and ±100 for the full control effect; nearly all actives have a fitted effect of over 60% in size
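TGR 20 nM + NADPH 100 uM (dispensed conc.), cpd preinc 15 min RT; start with NADPH (500 uM addition) then DTNB (15 mM addition). Kinetic TNB absorbance, 405 nm filter. Four-parameter Hill fit across titration.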
AmpC inh detg: AmpC beta-lactamase inhibition with detergent present | AID 485294 | Potency, µM (highest dose often 114 µM), for the others: at the top dose activity change, negative = inhibition, most hits filed as inhibitors | actives 0.041% (n = 370,000) | AmpC hydrolysis of nitrocefin, absorbance 480 nm, 0.01% Triton;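 note: 0% = no-compound wells and -100% = no-enzyme wells; nearly all actives have a fitted effect of over 25% in size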
Target sequence (P00811 whole entry, looked up): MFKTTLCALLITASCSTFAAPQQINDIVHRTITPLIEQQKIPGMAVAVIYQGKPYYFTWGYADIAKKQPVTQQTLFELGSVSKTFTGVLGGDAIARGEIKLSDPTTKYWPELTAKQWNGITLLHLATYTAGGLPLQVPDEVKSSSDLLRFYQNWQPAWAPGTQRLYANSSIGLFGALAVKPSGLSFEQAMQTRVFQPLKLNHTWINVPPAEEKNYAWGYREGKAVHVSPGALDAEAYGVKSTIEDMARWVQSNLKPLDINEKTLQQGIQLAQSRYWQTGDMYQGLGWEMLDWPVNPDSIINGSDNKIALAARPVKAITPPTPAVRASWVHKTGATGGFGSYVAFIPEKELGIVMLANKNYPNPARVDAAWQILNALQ
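AmpC (5.3 nM in the dispensed reagent) in 20 mM phosphate pH 7.0 with 0.01% (detergent screen) or 0.0001% Triton X-100 was preincubated with compounds for 15 min at room temperature. Nitrocefin was then added from an 800 uM solution, and hydrolysis was followed at 480 nm.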
AmpC no deterg: blocks E. coli AmpC beta-lactamase in detergent-free assay. P00811. AmpC nitrocefin hydrolysis, absorbance 480 nm, 0.0001% Triton. Potency, µM (doses to about 57.1 µM), inactives show at the top dose activity change, negative = inhibition, most hits filed as inhibitors. actives 0.52% (n = 330,000). AID 485341;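 note: plate controls were no compound for no effect and no enzyme for full effect; nearly all actives have a fitted effect of over 20% in size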
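20 mM phosphate pH 7.0 + 0.01% (detergent screen) or 0.0001% Triton X-100; 5.3 nM AmpC reagent; cpd preinc 15 min RT; nitrocefin (800 uM stock) to start; A480 q20 s × 4 min; Activity was normalised to no-enzyme and no-compound control wells.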
Active calls of the source: *; ? = inconclusive; nt = no result given; [ ] = dose if it differs, or a comment. Unless noted, calls come from the whole dose curve; as a rule, active = well fitted curve in the direction sought with a large enough effect; inconclusive = small, poorly fitted or top-dose-only effect, or another doubt; inactive = no such curve, though single readings can be large; an effect the other way counts as inactive or inconclusive. Potency is the fitted concentration of half-maximal effect.

SMILES	SARS PLP yeast	Pf growth 48h	Pf growth 96h	Sm TGR block	AmpC inh detg	AmpC no deterg
O=C(C1CCCN(Cc2cc(Br)ccc2O)C1)N1CCCCC1 (stereo not drawn)	-3%	8.3µM*	?	-2%	-4%	-22%
c1ccc(C2(CN3CCNC[C@H]3Cc3cccc4ccccc34)CC2)cc1	3%	?	?	-19%	-7%	21%
O=C(N/N=C/c1cccs1)c1cc(-c2ccncc2)nc2ccccc12	24%	-12%	?	7%	?	-7%
O=C(c1cccc(C(F)(F)F)c1)C1CCCN(Cc2ccccc2O)C1 (stereo not drawn)	0%	?	8.3µM*	0%	1%	30%
O=c1sc(/C=N/Nc2ccccc2)c(Cl)n1Cc1ccccc1	3%	?	?	7.9µM*	4%	-31%
Cc1cccc(CSc2nc3c(cc2C#N)CN(C)CC3)c1	-2%	10µM*	7.4µM*	-31%	-2%	79%
CN(C)c1nnnn1-c1ccc(Oc2ncc(C(F)(F)F)cc2Cl)cc1	-3%	-21%	?	-4%	-7%	130%
CCN(CC1CCCO1)C(=O)c1cc(COc2cc(C)c(Cl)c(C)c2)on1 (stereo not drawn)	-9%	2%	12µM*	-19%	?	188%
CCOC(=O)c1cnc(-n2nc(C)cc2C)nc1NNc1ncc(-c2ccccc2)cn1	-1%	3.3µM*	1.7µM*	-2%	-1%	80%
COc1ccc(CNC(=S)Nc2ccccc2Cl)cc1	4%	19%	-9%	40µM*	-15%	-30%
CC(=O)N1CCN(C(=O)c2cccc(S(=O)(=O)Nc3c(C)n(C)n(-c4ccccc4)c3=O)c2)CC1	2%	55%	2%	1%	-13%	1%
COc1ccc(NC(=O)CN(C)C(=O)c2ccccc2CCc2ccccc2)cc1	2%	?	-6%	-3%	?	-8%
CCOc1ccc(-n2c(C)cc(/C=N/Nc3nc(C)cc(=O)[nH]3)c2C)cc1	-3%	1.7µM*	?	-11%	0%	0%
O=C1CN(C(=O)CSc2nc3cc(Cl)ccc3c(=O)n2Cc2ccccc2)c2ccccc2N1	7%	3.3µM*	?	-2%	-3%	-36%
O=C(COc1ccc(-c2nnco2)cc1)N1CCN(S(=O)(=O)c2ccc3ccccc3c2)CC1	2%	?	?	-6%	-11%	40%
CCCCCC(=O)N/N=C(\C)c1ccccn1	0%	1.7µM*	?	1%	1%	-15%
O=C(COC(=O)c1cc(-c2cccs2)nc2ccccc12)c1ccc(Br)cc1	nt	nt	nt	0%	12%	nt
COc1ccc(N2CCN(CC(=O)c3ccc(O)c(C)c3O)CC2)cc1	2%	?	?	?	-9%	-5%
CC(C)(C)N(CC#CCC1(O)c2ccccc2-c2ccccc21)CCO	1%	?	12µM*	-26%	1%	-6%
COc1ccccc1Nc1nc(N)nc(CSc2nc(C)cc(C)n2)n1	9%	-39%	nt	12%	5%	42%
Cc1occc1C(=O)NC(C)C1CCCO1 (stereo not drawn)	-3%	13%	nt	22µM*	2%	-8%
N#Cc1ccc(C(=O)Nc2cc(S(=O)(=O)N3CCOCC3)ccc2N2CCCC2)cc1	1%	nt	nt	nt	nt	8%
N#Cc1ccc(C(=O)Nc2cc(S(=O)(=O)Nc3ccc(Cl)cc3)ccc2N2CCCCC2)cc1	4%	13µM*	10µM*	0%	-11%	-55%
Cc1ccccc1C(=O)NC(=S)Nc1ccccc1C(=O)O	0%	23%	10µM*	31%	-2%	-12%
COc1ccc(C2CC(c3ccccc3C)n3nc(N)nc3N2)cc1 (stereo not drawn)	4%	4%	194%	3%	-14%	?
SMILES	SARS PLP yeast	Pf growth 48h	Pf growth 96h	Sm TGR block	AmpC inh detg	AmpC no deterg
O=C(NNC(=O)C1CC1c1ccccc1)c1ccccc1[N+](=O)[O-] (stereo not drawn)	9%	47%	12µM*	-8%	-9%	-9%
Cc1ccc(S(=O)(=O)N2CC(=NO)C2)cc1	-1%	9%	13µM*	13%	-11%	-6%
COc1ccc(CCN2C(=O)c3ccccc3NC2c2cc(Cl)c(O)c(OC)c2)cc1 (stereo not drawn)	-3%	?	5.2µM*	-33%	-8%	-19%
COc1ccc(Cl)cc1NC(=O)c1cnc2n(c1=O)CCS2	-7%	17%	10%	52%	?	-9%
Cc1cccc(C)c1NC(=O)c1cccc2c1C(=O)N(C1CCCCC1)C2	-13%	10µM*	12µM*	8%	3%	28%
COc1ccccc1/C=C1/C(=O)ON=C1C	3%	18%	?	-13%	1%	3%
COc1ccc(-c2noc(C)c2-c2ccc3ccccc3n2)c(O)c1	-18%	12µM*	15µM*	11%	-14%	-32%
CCc1ccc2nc(N(CCCN(C)C)C(=O)c3ccc(C(=O)c4ccccc4)cc3)sc2c1	0%	?	15µM*	3%	6%	164%
CCN(CC)c1ccc(NC(=O)c2cc(C)nc3c2c(C)nn3-c2ccc(C)cc2)c(C)c1	nt	nt	nt	-12%	-7%	nt
COc1cc(-c2ccc3c(=O)c4ccccc4sc3c2)cc(OC)c1OC	6%	nt	nt	nt	nt	-18%
Cc1cccc(C(=O)N2CCN(c3ccc([N+](=O)[O-])c(NCc4ccco4)c3)CC2)c1	-2%	?	12µM*	1%	3%	-2%
CCc1ccc(CNC(=O)c2cnc3sc(N4CCOCC4)nn3c2=O)cc1	nt	nt	nt	0%	5%	nt
COc1ccc(C(=O)OCc2cc(=O)n3nc(-c4cccs4)sc3n2)cc1	nt	nt	nt	0%	24%	nt
CC(C)c1cc(C(F)(F)F)n2nc(C(=O)Nc3ccc4c(c3)OCO4)cc2n1	-8%	12%	10%[5.75 µM]	0%	-18%	18%
COc1ccc(OC)c(C2CC(=O)N3CN(c4cccc(Cl)c4C)CSC3=C2C#N)c1 (stereo not drawn)	11%	nt	3%	10µM*	0%	-54%
c1ccc(Cn2c(CNc3nc4ccccc4n3CCN3CCOCC3)nc3ccccc32)cc1	-3%	12µM*	9%[5.75 µM]	0%	?	128%
